Screening results as filed in PubChem BioAssay.
The list is not random: actives were taken first. Their share in the collection is about 9.3%.
NPC1 promoter act – qHTS Assay for NPC1 Promoter Activators. 320,000 tested, 2.4% active. Potency, µM (titrated, usually from 9.22 µM), for the others: at the top dose activation, most hits filed as activators. Huh7 NPC1 promoter luciferase reporter, 24 h; also: % of control where 0% means no effect; nearly all actives have a fitted effect of over 60% in size
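Cells: Huh7 expressing luciferase under the NPC1 promoter, 1500/well. Seeded 2 h, compound added, incubated 24 h at 37 °C. Luciferase reagent, 10 min ambient, then luminescence.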
SMN2 splice up – qHTS Assay for Enhancers of SMN2 Splice Variant Expression; 210,000 tested, 2.8% active; HEK293 SMN2-luciferase splicing reporter, luminescence, 30-36 h; Potency, µM (series often up to 46.1 µM), inactives show top-dose activity change, positive = activation, most hits filed as activators; also: % of control where 0% means no effect; nearly all actives have a fitted effect of over 55% in size
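HEK293 cells carry an SMN2 minigene-luciferase reporter in which exon 7 inclusion puts luciferase in frame. Cells were seeded at 2000 cells/well, attached for 10-12 hours, then exposed to compounds for 30-36 hours at 37C before ONE-Glo luminescence.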
ELG1 genotox – qHTS screen for small molecules that induce genotoxicity in human embryonic kidney (HEK293T) cells expressing luciferase-tagged ELG1; HEK293T ELG1-luciferase reporter, luminescence, 16 h; Potency, µM (series often up to 46 µM), for inactives: at the highest dose activity change, positive = activation, actives largely listed as activators; 330,000 tested, 1.3% active; also: % of control where 0% means no effect; nearly all actives have a fitted effect of over 60% in size
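Reporter readout depends on ELG1 protein level, which increases with genetic stress. After 16 hr compound exposure at 37 °C, luciferase activity was quantified using ONE-Glo.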
ELG1 DNA repair – qHTS screen for small molecules that inhibit ELG1-dependent DNA repair in human embryonic kidney (HEK293T) cells expressing luciferase-tagged ELG1; HEK293T ELG1-luciferase reporter, luminescence, 16 h; DNA damage induced by 5-fluorouridine; Potency, µM (titrated, usually from 46.1 µM), for inactives: top-dose activity change, negative = inhibition, usual class: inhibitors; 330,000 tested, 2.3% active; AID 504467, 2011; also: % is scaled to controls: 0 for no effect and ±100 for the full control effect; nearly all actives have a fitted effect of over 55% in size
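In this reporter screen, reduction of luminescence relative to DMSO vehicle indicated activity. Compounds and 5-fluorouridine were added together to 2,000 cells per well, incubated for 16 hr at 37 °C, then developed with ONE-Glo.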
Rab9 prom act – qHTS Assay for Rab9 Promoter Activators. Huh7 Rab9 promoter-luciferase reporter, luminescence, 24 h. Potency, µM (titrated, usually from 9.22 µM), for inactives: at the highest dose activation, negative = inhibition, actives largely listed as activators. 320,000 tested, 2.8% active. AID 485297, 2010; also: % of control where 0% means no effect; nearly all actives have a fitted effect of over 60% in size
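Promoter activation is measured as luciferase luminescence in Huh7 cells stably transfected with a Rab9 promoter–luciferase construct, following 24 h compound exposure at 37 °C and 10 min reagent incubation at ambient temperature.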
FLuc counter – qHTS profiling assay for firefly luciferase inhibitor/activator using purifed enzyme and Km concentrations of substrates (counterscreen for miR-21 project); 360,000 tested, 6.9% active; Luciferin 4-monooxygenase (Photinus pyralis), P08659; Potency, µM (top dose mostly 57.5 µM), for inactives: at the highest dose activity change, negative = inhibition, usual class: inhibitors; purified FLuc, Km substrates, luminescence inhibition;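 also: plate controls were vehicle for no effect and reference inhibitor for full effect; nearly all actives have a fitted effect of over 55% in size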
Target sequence (P08659 whole entry, looked up): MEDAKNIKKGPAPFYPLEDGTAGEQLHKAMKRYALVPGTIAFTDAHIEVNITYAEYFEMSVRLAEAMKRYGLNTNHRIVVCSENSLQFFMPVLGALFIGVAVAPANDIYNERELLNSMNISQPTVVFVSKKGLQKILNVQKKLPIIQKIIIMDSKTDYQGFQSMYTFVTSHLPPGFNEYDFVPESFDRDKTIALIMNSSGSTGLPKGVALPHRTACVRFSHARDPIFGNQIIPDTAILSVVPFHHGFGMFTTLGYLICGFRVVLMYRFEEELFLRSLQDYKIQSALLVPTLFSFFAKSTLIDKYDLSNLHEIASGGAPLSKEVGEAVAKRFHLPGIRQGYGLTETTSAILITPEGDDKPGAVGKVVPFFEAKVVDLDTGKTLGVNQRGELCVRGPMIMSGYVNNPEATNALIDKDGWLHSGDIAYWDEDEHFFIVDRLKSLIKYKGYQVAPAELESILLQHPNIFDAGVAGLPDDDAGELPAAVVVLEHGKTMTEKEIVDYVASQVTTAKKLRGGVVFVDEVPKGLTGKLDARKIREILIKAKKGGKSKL
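Purified P. pyralis luciferase, 10 nM final, with Km-level 10 uM D-luciferin and 10 uM ATP in 50 mM Tris acetate pH 7.5, 10 mM Mg acetate, 0.01% Tween-20, 0.05% BSA; 6-point qHTS titration about 60 µM downward; luminescence read.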
Starred values were filed as active, the others as inactive; ? = inconclusive; · = no result shown. Calls follow the shape of the dose curve; as a rule, active = well fitted curve in the direction sought with a large enough effect; inconclusive = small, poorly fitted or top-dose-only effect, or another doubt; inactive = no such curve, though single readings can be large; an effect the other way counts as inactive or inconclusive. Potency is read from the fitted curve at half-maximal effect.

SMILES	NPC1 promoter act	SMN2 splice up	ELG1 genotox	ELG1 DNA repair	Rab9 prom act	FLuc counter
CCOC(=O)CSc1nc(N)nc(C)c1Br	-3%	-3%	3%	2%	-10%	1%
CCSc1cc(N2CC(C)OC(C)C2)nc(-c2ccccc2Cl)n1 (stereo not given)	2%	-29%	-4%	?	1%	6%
Cc1cc(C)c(C(=O)COC(=O)c2cccnc2Cl)c(C)c1	-2%	0%	-1%	?	0%	17µM*
O=C(CSc1ncc(-c2ccc(F)cc2)n1Cc1ccco1)Nc1ccc2c(c1)OCO2	·	-1%	·	·	·	19µM*
S=C(c1ccc(-c2ccc(Cl)cc2)o1)N1CCCCC1	1.3µM*	5µM*	2.6µM*	?	1.4µM*	1.1µM*
COc1ccc(-c2csc(-c3ccccc3)n2)c(OC)c1	?	11µM*	4.6µM*	?	?	3.4µM*
COc1ccc(OC)c(/C=C2\N=C(c3ccccc3)OC2=O)c1	-4%	·	2%	?	4%	?
O=C(Nc1ccc(NC(=O)c2cccs2)cc1)c1ccc(Cl)cc1	·	-5%	·	·	·	-2%
Cc1ccccc1NC(=O)c1ccc([N+](=O)[O-])o1	-11%	·	-5%	?	-9%	1%
O=C(NCCc1ccccc1)c1ccc2c(c1)nc1n2CCOC1	·	·	·	·	·	5.4µM*
O=C1/C(=C/Nc2cccc([N+](=O)[O-])c2)CCc2ccccc21	2.8µM*	11µM*	?	?	2.5µM*	2.7µM*
CC(C)(C)c1ccc(OCCC(=O)OCC(=O)NC2CC2)cc1	-4%	·	-1%	?	-8%	15µM*
COc1ccc(C(=O)Nc2nc(-c3ccccc3)c(C(C)=O)s2)c(OC)c1	25%	1%	?	28%	?	0.85µM*
CC(=O)c1cc(-c2ccc(F)cc2)n(CC(=O)Nc2cc(C)cc(C)c2)c1C	·	·	·	·	·	3%
NC(=O)c1ccccc1NC(=O)Nc1ccccc1Cl	-2%	-6%	2%	26%	-2%	?
CSc1ccc(CN(C)C(=O)c2cc(=O)c3ccccc3o2)cc1	-2%	·	-9%	-10%	1%	-2%
CC(Sc1nc2ccccc2[nH]1)C(=O)Nc1ccc2c(c1)OCCO2 (stereo not given)	-2%	-5%	0%	5%	0%	21µM*
COc1cc(C(=S)N2CCCC2)ccc1OCc1ccc(C)cc1	?	·	21µM*	25%	?	?
COc1ccc(NC(=O)CCCc2ccccc2)cc1OC	3.5µM*	·	18µM*	?	4µM*	?
CCOc1ccc(-c2cc(C(=O)OC)[nH]n2)cc1	3.2µM*	·	?	?	2.2µM*	9.5µM*
Cc1c(-c2nc(-c3cccnc3)no2)cccc1[N+](=O)[O-]	30%	21%	?	?	16%	?
COc1cc(/C=C2\SC(=S)N(Nc3ncc(C(F)(F)F)cc3Cl)C2=O)ccc1O	-1%	-3%	7%	?	-3%	8.5µM*
O=C(O)c1cc(-c2cccnc2)nc2ccc(Br)cc12	-7%	27%	-1%	-6%	-2%	?
COc1ccc(NC(=O)c2cc3ccccc3o2)cc1	1.6µM*	?	6.5µM*	?	0.56µM*	3.8µM*
Cc1ccc(NC(=O)NC(=O)c2cnccc2C(F)(F)F)c(C)c1	1%	·	4%	-10%	-3%	-20%
